Values joined by “and” are separate entries in the source; they are usually repeats but may differ in a detail not shown here. Equal entries are not always repeated. Inconclusive results are not listed. More than one record can exist for a structure, and the calls need not agree. Active and inactive are the calls of the source. Unless noted, calls come from the whole dose curve; as a rule, active = well fitted curve in the direction sought with a large enough effect in the repeat runs; inconclusive = weak or mixed curves; inactive = no such curve, though single readings can be large; an effect the other way counts as inactive or inconclusive.

Test [1] can be described thus: qHTS assay to identify small molecule antagonists of the estrogen receptor alpha (ER-alpha) signaling pathway using the BG1 cell line in the presence of 0.1 nM 17-beta-estradiol - cell viability counter screen (AID 1259241). Note: nearly all actives have a fitted effect of over 40% in size. The gist of the method: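 Estradiol-stimulated (0.1 nM) VM7Luc4E2 cells exposed to compounds 22 hr; viability measured by fluorescence of cleaved CellTiter-Fluor substrate after 30 min.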
(In general: In qHTS, concentration-response curves come from the screen itself.)

In test [2] the target is Estrogen receptor (Homo sapiens) (UniProt P03372). Briefly: qHTS assay to identify small molecule antagonists of the estrogen receptor alpha (ER-alpha) signaling pathway using the BG1 cell line in the presence of 0.1 nM 17-beta-estradiol (AID 1259244). Note: nearly all actives have a fitted effect of over 50% in size. Note: potency is the fitted concentration of half-maximal effect. The gist of the method:
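Luciferase luminescence (ONE-Glo, 30 min at room temperature) was read after 22 hr at 37C exposure to compounds plus 17beta-estradiol at 0.1 nM final. Cells were VM7Luc4E2 with endogenous ER-alpha and an ERE-driven luciferase, pre-cultured 5 days in hormone-depleted medium.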

Test [3] is described as follows: qHTS assay to identify small molecule HDAC inhibitors (AID 1259364). Note: top concentration of the series differs between compounds; nearly all actives have a fitted effect of over 45% in size. The procedure, abridged: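 Luminescence read after 30 min room-temperature HDAC-Glo incubation measures cellular class I/II HDAC activity. Compounds were applied for 2 hr at 37 C to HCT-116 wild-type cells seeded the day before.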
Test [4] in a line: qHTS assay to identify small molecule HDAC inhibitors - cell viability counter screen (AID 1259365). For activity change, negative = cytotoxicity: series mostly up to about 92 µM. Note: nearly all actives have a fitted effect of over 50% in size. Note: potency is the fitted concentration of half-maximal effect. The procedure, abridged:
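After overnight seeding at 1,500 cells per well, wild-type HCT-116 cultures took up compounds in DMSO for 2hr at 37 C. Viable cell content came from luminescence with CellTiter-Glo.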

Test [5] is described as follows: A CellTox Green Cytotoxicity Assay to monitor cytotoxicity in HepG2 cells - 8 hour (AID 1224890). Note: nearly all actives have a fitted effect of over 45% in size. Note: potency is the fitted concentration of half-maximal effect. The gist of the method: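 Real-time cytotoxicity: fluorescence of a cell-impermeant cyanine dye binding DNA of dead HepG2 cells, measured repeatedly (0–40 h) during compound exposure at 37 C. Cells seeded 600/well with reagent, dosed after 5 h.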
Test [6] is described as follows: qHTS assay to identify small molecule agonists of the sonic hedgehog signaling (Shh) pathway - cell viability counter screen (AID 1259366). Note: nearly all actives have a fitted effect of over 50% in size. Note: potency is the fitted concentration of half-maximal effect. The gist of the method: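 Same-well cytotoxicity read. Gli1-Luc reporter 3T3 cells; compounds 24hr, 37C/5% CO2; CellTiter-Fluor fluorescence.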
The nature of test [7]: qHTS assay to identify small molecule antagonists of the sonic hedgehog signaling (Shh) pathway - cell viability counter screen (AID 1259367). Note: nearly all actives have a fitted effect of over 55% in size. Note: potency is the fitted concentration of half-maximal effect. The gist of the method:
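Tox21 library chemicals were tested on a Gli1-Luc NIH/3T3 clone (2,000 cells/well) stimulated by conditioned medium; viability was quantified as fluorescence from CellTiter-Fluor reagent added at 23 hr.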

The nature of test [8]: qHTS assay to identify small molecule antagonists of the androgen receptor (AR) signaling pathway using the MDA cell line in the presence of 0.5 nM R1881 - cell viability counter screen (AID 1259242). Note: nearly all actives have a fitted effect of over 45% in size. Note: potency is the fitted concentration of half-maximal effect. The gist of the method:
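Live-cell protease activity was measured by CellTiter-Fluor fluorescence after 30 min. Before that, MDA-kb2 MMTV-luciferase cells had 16 hr at 37C without CO2, exposed to test compounds and 0.5 nM R1881 final.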

The nature of test [9]: qHTS assay to identify small molecule phospholipidosis (PLD) inducers (AID 1259344; active = well fitted curve in the direction sought with a large enough effect; an effect the other way counts as inactive or inconclusive; note: potency is the fitted concentration of half-maximal effect). The gist of the method: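 Image-based: LipidTOX Red pit count/intensity per well and per cell; HepG2, 24 h compound at 37 C, PFA fixation, Hoechst counterstain.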
Test [10] concerns the target Androgen receptor (Homo sapiens) (UniProt P10275). In words: qHTS assay to identify small molecule antagonists of the androgen receptor (AR) signaling pathway using the MDA cell line in the presence of 0.5 nM R1881 (AID 1259243). Note: nearly all actives have a fitted effect of over 50% in size. The gist of the method:
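Luminescent reporter readout (ONE-Glo, 30 min, room temperature) after 16 hr co-treatment of MDA-kb2 cells with test compounds and 0.5 nM R1881 final, at 37C without CO2. The MMTV-driven luciferase responds to both AR and GR.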
% is set by controls: 0 for no effect and ±100 for the full control effect.

Estrogen receptor (Homo sapiens), sequence (P03372 whole entry, looked up): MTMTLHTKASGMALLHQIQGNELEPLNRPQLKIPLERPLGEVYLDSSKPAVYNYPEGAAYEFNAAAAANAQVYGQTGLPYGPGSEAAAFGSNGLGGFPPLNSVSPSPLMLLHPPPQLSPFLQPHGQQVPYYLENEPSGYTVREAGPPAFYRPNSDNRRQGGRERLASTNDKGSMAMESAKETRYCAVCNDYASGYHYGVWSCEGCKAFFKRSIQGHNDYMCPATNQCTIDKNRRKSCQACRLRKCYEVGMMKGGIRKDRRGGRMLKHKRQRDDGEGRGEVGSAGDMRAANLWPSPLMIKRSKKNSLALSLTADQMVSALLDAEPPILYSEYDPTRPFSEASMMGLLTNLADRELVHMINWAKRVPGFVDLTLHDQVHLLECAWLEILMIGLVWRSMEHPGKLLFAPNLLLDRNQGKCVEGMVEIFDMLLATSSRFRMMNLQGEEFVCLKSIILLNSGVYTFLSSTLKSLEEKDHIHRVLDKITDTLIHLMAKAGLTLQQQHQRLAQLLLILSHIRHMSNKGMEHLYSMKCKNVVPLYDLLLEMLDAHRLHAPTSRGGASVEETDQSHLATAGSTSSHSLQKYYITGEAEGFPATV
Androgen receptor (Homo sapiens), sequence (P10275 whole entry, looked up): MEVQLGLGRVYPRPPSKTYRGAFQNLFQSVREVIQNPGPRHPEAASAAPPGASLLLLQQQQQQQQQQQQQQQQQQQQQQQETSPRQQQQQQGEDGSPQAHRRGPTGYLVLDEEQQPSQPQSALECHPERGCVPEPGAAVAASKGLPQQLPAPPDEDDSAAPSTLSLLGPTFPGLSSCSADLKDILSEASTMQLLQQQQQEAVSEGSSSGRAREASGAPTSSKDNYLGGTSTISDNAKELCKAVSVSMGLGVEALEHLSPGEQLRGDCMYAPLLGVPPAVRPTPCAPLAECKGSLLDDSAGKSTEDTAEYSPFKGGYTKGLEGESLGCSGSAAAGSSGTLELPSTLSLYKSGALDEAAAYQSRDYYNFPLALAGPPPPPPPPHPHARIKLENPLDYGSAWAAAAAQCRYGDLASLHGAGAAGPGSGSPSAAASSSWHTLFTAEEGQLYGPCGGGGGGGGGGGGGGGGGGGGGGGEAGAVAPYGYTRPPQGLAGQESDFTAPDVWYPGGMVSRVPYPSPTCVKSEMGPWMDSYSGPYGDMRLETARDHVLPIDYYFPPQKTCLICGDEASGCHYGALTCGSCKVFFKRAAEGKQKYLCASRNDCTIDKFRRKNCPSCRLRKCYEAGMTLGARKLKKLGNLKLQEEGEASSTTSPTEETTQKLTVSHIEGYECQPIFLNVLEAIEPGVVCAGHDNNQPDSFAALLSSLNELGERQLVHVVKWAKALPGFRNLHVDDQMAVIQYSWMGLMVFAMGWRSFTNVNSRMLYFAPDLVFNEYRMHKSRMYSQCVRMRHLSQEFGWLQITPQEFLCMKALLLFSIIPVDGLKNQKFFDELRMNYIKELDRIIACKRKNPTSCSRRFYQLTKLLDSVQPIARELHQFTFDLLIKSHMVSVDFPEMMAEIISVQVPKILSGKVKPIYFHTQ

As to `CN1CCCC(CC2c3ccccc3Sc3ccccc32)C1` (stereo not drawn), the Potency result in test [1], in test [2], in test [3] and in test [4] was “inactive” in each case.
Regarding `Brc1cc2ccccc2c2ccccc12`, the Potency entry in test [5], in test [1], in [2], in test [3], in [6] and in test [7] was “inactive” in each case.
On to `COC(=O)c1nc(Cl)c(Cl)nc1N`, for which the Potency result in test [1] was “inactive”. The Potency in [6] was 10.6 µM (active); in test [7], 5.31 µM (active).
Consider `CC(C)c1nc(CN(C)C(=O)N[C@H](C(=O)N[C@@H](Cc2ccccc2)C[C@H](O)[C@H](Cc2ccccc2)NC(=O)OCc2cncs2)C(C)C)cs1`, for which the Potency entry in test [5], in [8], in test [2], in test [3] and in test [4] was “inactive” each time. In addition, the Potency entry in test [9] is “inactive and 10 µM (active)”; in test [6], 6.68 µM (active); in test [7], 7.5 µM (active).
As to `CC(=O)OCCN(CCOC(C)=O)c1ccc(N=Nc2ccc([N+](=O)[O-])cc2C#N)cc1`, the Potency result in test [5] was “inactive”. Further, the Potency in test [8] is 54.5 µM (active); in [4], 24.3 µM (active); in test [6] it was 48.6 µM (active); in test [7], 54.5 µM (active).
On to `O=C1c2ccccc2C(=O)c2c(O)c(O)cc(O)c21`, for which the Potency entry in test [5], in test [3] and in test [4] was “inactive” throughout.
Regarding `CN1CCCC(n2nc(Cc3ccc(Cl)cc3)c3ccccc3c2=O)CC1` (stereo not drawn), the Potency entry in [8], in test [3] and in test [4] was “inactive” throughout. Moreover, the Potency in test [6] and in test [7] was 10.6 µM (active) each time.
Take `CN(C(=O)CN(CCO)CC(=O)N(C)C(C)(C)Cc1ccccc1)C(C)(C)Cc1ccccc1`: the Potency result in test [1], in test [8], in test [9], in test [3] and in [4] was “inactive” each time.
Take `Cc1cc(=O)c2c(O)c3c(O)cc(=O)c4c3c3c(cc(O)c1c23)C(C)(C)C=4O`: the Potency in test [5] was 4.65 µM (active). Moreover, in test [9], the Potency entry was “inactive”. The activity change, negative = inhibition in [3] is 3.66% [at 19 µM] (inactive). Also, the activity change, negative = cytotoxicity in test [4] is 2.88% [at 19 µM] (inactive). Also, the viability change, negative = cytotoxic was 17.6% [at 19 µM] (inactive) in [6] and -14.6% [at 19 µM] (inactive) in test [7].
As for `CC(CN(C)C)C(C)(O)Cc1ccc(Cl)cc1` (stereo not drawn), the Potency result in [1], in test [8], in [10], in test [2], in [9] and in test [3] was “inactive” each time. The Potency entry in test [4], in test [6] and in test [7] was “inactive” each time.
With `CC(CC1c2ccccc2CCc2ccccc21)CN(C)C` (stereo not drawn), the Potency result in test [5], in test [3], in test [6] and in test [7] was “inactive” in each case.
With `O=[N+]([O-])c1ccc(Nc2ccc(Nc3ccccc3)c(S(=O)(=O)O)c2)c([N+](=O)[O-])c1`, the Potency entry in test [5] and in test [3] was “inactive” throughout.
On to `COc1ncnc(NS(=O)(=O)c2ccc(N)cc2)c1OC`, for which the Potency result in test [1], in test [8], in test [2], in test [9], in test [3] and in [6] was “inactive” throughout. For the same compound, in [7], the Potency entry is “inactive”.
Regarding `CN1C[C@H](C(=O)N[C@]2(C)O[C@@]3(O)[C@@H]4CCCN4C(=O)[C@H](Cc4ccccc4)N3C2=O)C[C@@H]2c3cccc4[nH]cc(c34)C[C@H]21`, the Potency result in test [5], in test [8], in [3], in [4] and in test [7] was “inactive” throughout.
Turning to `COc1ccccc1N1CCN(CCCCNC(=O)c2ccc(-c3ccc(C(C)=O)cc3)cc2)CC1`, the Potency result in test [5], in test [1], in test [3], in [4], in test [6] and in test [7] was “inactive” in each case.
Consider `O=c1cc(-c2ccccc2)oc2ccc3ccccc3c12`, for which the Potency result in [1], in test [8], in [10], in test [2], in test [6] and in [7] was “inactive” each time.
For `CCCCN1CCCC1C(=O)Nc1c(C)cc(C)cc1C` (stereo not drawn), the Potency result in test [1], in test [8], in test [2], in test [9], in test [3] and in test [4] was “inactive” each time. In [6], the Potency result is “inactive”.
Turning to `c1ccc(C[n+]2cccc3ccccc32)cc1`, the Potency result in test [5], in [1], in test [3], in test [4] and in test [6] was “inactive” in each case.
Turning to `COc1cc(C(=O)NC2CCN(C)CC2)ccc1Nc1ncc2c(n1)N(C1CCCC1)CC(F)(F)C(=O)N2C`, the Potency in test [5] was 50.4 µM (active); in test [2] it was 2.81 µM (active); in test [6], 5.6 µM (active); in [7], 0.791 µM (active). Also, the Potency entry in [10], in test [3] and in [4] was “inactive” in each case.
